Results: PubChem BioAssay AID1942 (Johns Hopkins Ion Channel Center, 2009)
The campaign covered roughly 2,400 compounds. About 580 (24%) were called active.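 The calls were made as follows: active = activity change at or above the mean plus 3 SD of buffer wells without dofetilide, per plate; inactive = the rest.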 The list is a sample of the results.

These compounds were tested against Potassium voltage-gated channel subfamily KQT member 2 (Rattus norvegicus) (UniProt O88943) (assay: rat KCNQ2 channel activation by compounds alone, confirmation, counter-screen for hERG block protector project, cell-based, CHO, FluxOR thallium flux (AID 1942;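 also: normalized value minus buffer-control mean plus three SD of buffer wells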)). Conditions: CHO-KCNQ2 cells, FluxOR thallium flux fluorescence; at 10 µM; active compounds read high.
Chain of Potassium voltage-gated channel subfamily KQT member 2 (Rattus norvegicus) (O88943 whole entry, looked up): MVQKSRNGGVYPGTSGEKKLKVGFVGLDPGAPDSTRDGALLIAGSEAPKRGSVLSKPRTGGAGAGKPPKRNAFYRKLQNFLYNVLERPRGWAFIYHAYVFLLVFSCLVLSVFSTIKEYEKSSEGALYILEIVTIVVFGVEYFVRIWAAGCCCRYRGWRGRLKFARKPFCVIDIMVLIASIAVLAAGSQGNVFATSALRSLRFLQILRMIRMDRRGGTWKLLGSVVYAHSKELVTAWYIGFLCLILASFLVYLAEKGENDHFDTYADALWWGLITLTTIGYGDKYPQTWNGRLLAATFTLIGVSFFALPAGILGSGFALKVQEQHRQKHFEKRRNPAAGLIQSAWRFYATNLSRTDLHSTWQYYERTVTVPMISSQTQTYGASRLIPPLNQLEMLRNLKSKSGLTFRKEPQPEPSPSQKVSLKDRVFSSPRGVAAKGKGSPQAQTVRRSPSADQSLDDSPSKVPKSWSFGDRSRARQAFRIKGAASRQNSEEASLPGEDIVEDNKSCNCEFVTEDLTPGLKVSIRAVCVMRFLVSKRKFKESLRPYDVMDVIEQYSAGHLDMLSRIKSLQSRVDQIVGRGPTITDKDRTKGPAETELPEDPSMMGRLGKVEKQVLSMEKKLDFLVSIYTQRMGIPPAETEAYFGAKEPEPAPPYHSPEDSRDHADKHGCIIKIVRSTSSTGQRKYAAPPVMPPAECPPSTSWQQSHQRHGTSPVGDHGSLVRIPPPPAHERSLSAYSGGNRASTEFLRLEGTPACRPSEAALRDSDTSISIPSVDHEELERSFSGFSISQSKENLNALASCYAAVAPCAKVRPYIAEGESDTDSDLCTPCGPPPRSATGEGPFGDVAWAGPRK
For `CC(C)(C)OC(=O)NCCCC(CCCNC(=O)OC(C)(C)C)C(=O)O`, the activity change, less the hit threshold was -22.6% (inactive). With `COc1ccc2c(C(=O)CN3CCN(c4ccccc4)CC3)c[nH]c2c1` the activity change, less the hit threshold was -21.6% (inactive). For `COc1ccc(CN(Cc2cccnc2)C(=S)NCCc2ccccc2)cc1OC`, the activity change, less the hit threshold was -13.1% (inactive). `CCOC(=O)C1CCN(S(=O)(=O)c2cccc3nonc23)CC1` was tested, and the activity change, less the hit threshold was -11.1% (inactive). For `CCC(NS(=O)(=O)c1cn(C)nc1C)c1ccccc1` (stereo unspecified), the activity change, less the hit threshold was -7.9% (inactive). In the case of `CCOc1c(OC)ccc2c3c(c(=O)oc12)CCCC3`, the activity change, less the hit threshold is reported as -8.2% (inactive). For `CC/C(=N\NC(=O)c1nnn(-c2nonc2N)c1-c1cccs1)c1ccccc1`, the activity change, less the hit threshold was -13.9% (inactive). With `COc1ccc(NC(=O)c2ccc(NC3=NC4CS(=O)(=O)CC4S3)cc2)cc1` (stereo unspecified) the activity change, less the hit threshold was -19.9% (inactive). In the case of `O=C(C1CC1)N1N=C(c2ccccc2)CC1(O)C(F)(F)C(F)(F)F` (stereo unspecified), the activity change, less the hit threshold is reported as -22.1% (inactive). With `Cc1cc(C=O)c2c(c1)C=CC1(Oc3ccccc3C(=O)N1C)O2` (stereo unspecified) the activity change, less the hit threshold was -0.3% (inactive). In the case of `O=C1c2ccccc2C(=O)N1Cc1ccco1`, the activity change, less the hit threshold is reported as -11.8% (inactive). In the case of `Cc1cc(C)c(S(=O)(=O)Nc2cccc(-n3cnnn3)c2)c(C)c1`, the activity change, less the hit threshold is reported as -20.5% (inactive). `CC1(OC(=O)C2CCCC2)C(=O)C=C2C=C(c3ccc(C#N)cc3)OC=C2C1=O` (stereo unspecified) was tested, and the activity change, less the hit threshold was -18.1% (inactive). With `CCOc1ccc2nc(/N=C/c3c(C)[nH]n(-c4ccccc4)c3=O)sc2c1` the activity change, less the hit threshold was 109% (active). For `O=C(O)c1cc(NN=C2c3ccccc3-c3ccccc32)ccc1Cl`, the activity change, less the hit threshold was 32.4% (active). With `CCOc1ccc(C(=O)Nc2ccccc2C(=O)O)cc1` the activity change, less the hit threshold was -4% (inactive). For `CC(OC(=O)c1cc2c(s1)CCCCC2)C(=O)NC(N)=O` (stereo unspecified), the activity change, less the hit threshold was -23.7% (inactive). For `Cc1ccc(NN=Nc2nc3c([nH]2)c(=O)n(C)c(=O)n3C)cc1`, the activity change, less the hit threshold was -16.4% (inactive). With `COCC(=O)Nc1cc(C)cn(Cc2c(F)cccc2Cl)c1=O` the activity change, less the hit threshold was -15.1% (inactive). For `Nc1nonc1C(=O)N1CCCC1`, the activity change, less the hit threshold was -21% (inactive). In the case of `COc1ccc(-c2ccc3c(N)c(C(=O)c4ccc(OC)c(OC)c4)sc3n2)cc1`, the activity change, less the hit threshold is reported as -11.8% (inactive). For `Oc1ccc(N=Nc2ccccc2-c2nn[nH]n2)c(O)c1`, the activity change, less the hit threshold was -0.7% (inactive). `C[C@@H]1CCCCCCCCCCC1=O` was tested, and the activity change, less the hit threshold was -18% (inactive). In the case of `COc1cc(/C=C2/C(=O)NN(c3ccc(Cl)c(Cl)c3)C2=O)cc([N+](=O)[O-])c1O`, the activity change, less the hit threshold is reported as -18.7% (inactive). For `COc1ccc(CCN2C(=O)CSC2=S)cc1OC`, the activity change, less the hit threshold was -24% (inactive). In the case of `CN1CCN(c2nnc(-c3cccs3)c3ccccc23)CC1`, the activity change, less the hit threshold is reported as -26.6% (inactive). For `CCC(C)NC(=O)c1c(-c2cc(Cl)c(OC)c(Cl)c2)noc1C` (stereo unspecified), the activity change, less the hit threshold was -12.6% (inactive). With `C/C(CCC12CC3CC(CC(C3)C1)C2)=N\NC(N)=S` the activity change, less the hit threshold was -17.2% (inactive). For `CC(=O)c1cccc(NC(=O)NCc2cccs2)c1`, the activity change, less the hit threshold was -14.9% (inactive). `Cc1nc2cc3sc(C)nc3cc2s1` was tested, and the activity change, less the hit threshold was -9.2% (inactive). In the case of `Cc1ccc(C(=O)N2CCN(c3ccccc3)CC2)cc1S(=O)(=O)N1CCCC1`, the activity change, less the hit threshold is reported as 1.9% (active). `Cc1ccc(NC(=O)C2C3CCC(O3)C2C(=O)O)cc1C` (stereo unspecified) was tested, and the activity change, less the hit threshold was -2.7% (inactive). With `Cc1ccc(S(=O)(=O)c2nnn3c2nc(N2CCOCC2)c2ccccc23)c(C)c1` the activity change, less the hit threshold was -20.7% (inactive). With `Nc1ccc2nc(-c3cccs3)[nH]c2c1` the activity change, less the hit threshold was -8.8% (inactive). `COc1ccc(/C=C/C(=O)Nc2ccccc2C(=O)O)cc1` was tested, and the activity change, less the hit threshold was -2.2% (inactive). `CCc1ccccc1N(CC(=O)NC(C)c1ccccc1)S(C)(=O)=O` (stereo unspecified) was tested, and the activity change, less the hit threshold was -20.5% (inactive). For `CC(/C=C1\SC(=S)N(NS(=O)(=O)c2ccc(C)cc2)C1=O)=C\c1ccccc1`, the activity change, less the hit threshold was 8.8% (active). With `CCOC(=O)c1[nH]c(=O)[nH]c1COC(=O)c1cc2ccccc2o1` the activity change, less the hit threshold was -20.5% (inactive). For `CCOC(=O)/C(C)=N/NC(=O)c1ccc([N+](=O)[O-])cc1`, the activity change, less the hit threshold was 16.8% (active). `O=C(NC(=S)N1CCc2ccccc21)c1ccccc1Br` was tested, and the activity change, less the hit threshold was 105% (active). `C=CCn1c(=S)[nH]c2sc3c(c2c1=O)CCC3` was tested, and the activity change, less the hit threshold was 34.8% (active). In the case of `CCC(=O)NC(c1cccs1)c1ccc2cccnc2c1O` (stereo unspecified), the activity change, less the hit threshold is reported as -16.7% (inactive). With `CSc1nc2ccc(S(=O)(=O)N3CCc4ccccc43)cc2s1` the activity change, less the hit threshold was -21.8% (inactive). `CC1CCN(c2ccc3c(c2)S(=O)(=O)c2ccccc2C3=O)CC1` was tested, and the activity change, less the hit threshold was -25.4% (inactive). With `C=CCNC(=S)Nc1sc2c(c1C(=O)OCC)CC(C(C)C)OC2` (stereo unspecified) the activity change, less the hit threshold was 16.9% (active). `CCc1ccc(OCC(=O)Nc2ncn[nH]2)cc1` was tested, and the activity change, less the hit threshold was -16.1% (inactive). For `Oc1c(Br)cc(Br)cc1CNc1cccc2cccnc12`, the activity change, less the hit threshold was -29.6% (inactive). For `CON/C=N/C(=S)Nc1ncc(C(F)(F)F)cc1Cl`, the activity change, less the hit threshold was 29.7% (active). For `O=C(CCC(=O)Nc1ccccc1)NNC(=O)c1ccco1`, the activity change, less the hit threshold was -23.9% (inactive). For `O=C(NC(=S)N1CCCc2ccccc21)c1ccccc1`, the activity change, less the hit threshold was -7.9% (inactive). With `COc1ccc(-c2nc(-c3ccccn3)ncc2S(C)(=O)=O)cc1` the activity change, less the hit threshold was -15.6% (inactive). `CCOc1ccc(N(CC)C(=O)COc2cc(=O)n(C)c3ccccc23)cc1` was tested, and the activity change, less the hit threshold was -27% (inactive). For `CCOc1ccc(NC(=O)CSc2nc3nc(C)cc(C)n3n2)cc1`, the activity change, less the hit threshold was -14.8% (inactive). In the case of `O=C(CCc1ccccc1)NC(=S)Nc1cc(C(F)(F)F)ccc1N1CCOCC1`, the activity change, less the hit threshold is reported as -30.4% (inactive). For `c1ccc2oc(-c3ccn[nH]3)cc2c1`, the activity change, less the hit threshold was -0.3% (inactive). For `O=C(COC(=O)c1cccs1)NCCN1C(=O)CSC1=O`, the activity change, less the hit threshold was -22% (inactive). In the case of `Cc1cccc(OCC(=O)NC2CCCc3ccccc32)c1C` (stereo unspecified), the activity change, less the hit threshold is reported as -34.2% (inactive). With `CC(C)N(Cc1ccccc1)C(=S)NC(=O)C1(C)CC1(Cl)Cl` (stereo unspecified) the activity change, less the hit threshold was 32.4% (active). For `CC(=O)Nc1ccc(S(=O)(=O)NC2(C(F)(F)F)C(=O)Nc3c2c(=O)[nH]c(=O)n3C)cc1` (stereo unspecified), the activity change, less the hit threshold was -12.3% (inactive). For `CCOC(=O)c1c(NS(=O)(=O)c2ccc(Br)cc2)sc2c1CCC2`, the activity change, less the hit threshold was 5.6% (active). With `O=C1CCCN1C(=O)COc1ccccc1[N+](=O)[O-]` the activity change, less the hit threshold was -15.5% (inactive). `Cc1ccc(S(=O)(=O)Nc2ccc(O)c3ccccc23)c(C)c1` was tested, and the activity change, less the hit threshold was -27% (inactive). In the case of `COc1cccc(OC)c1OCCOCCN1CCN(C)CC1`, the activity change, less the hit threshold is reported as -21% (inactive). For `Cc1ccc(N2C(=O)c3ccccc3C2(O)c2ncc[nH]2)cc1` (stereo unspecified), the activity change, less the hit threshold was -19.5% (inactive). For `Nc1cc(-c2ccc(Br)cc2)[nH]n1`, the activity change, less the hit threshold was -23.7% (inactive). For `CCn1c(SCC(N)=O)nc2sc3c(c2c1=O)CCCC3`, the activity change, less the hit threshold was 31.2% (active). In the case of `C/C(=C/CCC(C)C1CCC2(C)C3CCC4C(C)(C)C(=O)CCC4(C)C3=CCC12C)C(=O)O` (stereo unspecified), the activity change, less the hit threshold is reported as -17.4% (inactive). In the case of `O=C(Nc1ccccc1C(=O)O)c1cccc(NC(=O)c2ccccc2Br)c1`, the activity change, less the hit threshold is reported as -16% (inactive). In the case of `O=C1CC(C(=O)N2CCOCC2)C2(CCCCC2)O1` (stereo unspecified), the activity change, less the hit threshold is reported as -22.9% (inactive). For `COC(=O)/C=C1\S/C(=N/N=C/c2ccco2)NC1=O`, the activity change, less the hit threshold was -11% (inactive). For `O=C(NC(=S)N1CCCc2ccccc21)c1ccc([N+](=O)[O-])cc1`, the activity change, less the hit threshold was 15.1% (active). For `CCC1(CC)Cc2ccccc2-c2[nH]c(=S)[nH]c(=O)c21`, the activity change, less the hit threshold was -28.1% (inactive). For `Nc1nc2n(n1)C1(CCCCC1)C1=C(CCCC1)N2`, the activity change, less the hit threshold was -18.5% (inactive). With `O=C(Nc1nnc(C2=COCCO2)o1)c1ccc(Br)cc1` the activity change, less the hit threshold was -2.3% (inactive). For `CN1C(=O)c2ccc(C(=O)NCc3ccccc3)cc2C1=O`, the activity change, less the hit threshold was -20.8% (inactive). For `CN(C)/C=C/C(=O)c1ccc(Cl)cc1Cl`, the activity change, less the hit threshold was -15.1% (inactive). For `S=C(N/N=C/c1ccccc1Cl)Nc1cccc(Cl)c1Cl`, the activity change, less the hit threshold was 8.6% (active). With `O=C(Nc1nnc(-c2ccc3c(c2)CCCC3)o1)C1COc2ccccc2O1` (stereo unspecified) the activity change, less the hit threshold was 4.3% (active). With `CCOC(=O)N/N=C/C=C/c1ccccc1[N+](=O)[O-]` the activity change, less the hit threshold was 5.2% (active). `C=CCn1c(-c2cc(-c3ccc(C)cc3)nc3ccccc23)n[nH]c1=S` was tested, and the activity change, less the hit threshold was -9.8% (inactive). In the case of `CS(=O)(=O)N(Cc1ccccc1)c1ccc(C(=O)Nc2ccc(C(N)=O)cc2)cc1`, the activity change, less the hit threshold is reported as -23.7% (inactive). With `COC(=O)C1=NN(C(=O)c2ccc(Cl)cc2)C(O)(c2ccccc2)C1` (stereo unspecified) the activity change, less the hit threshold was 76.9% (active). For `COc1cccc(-c2cc(C(F)(F)F)nc(N3CCCCC3)n2)c1`, the activity change, less the hit threshold was -10.8% (inactive). With `C/C(=N/NC(=O)c1ccncc1)c1ccc2c(c1)OCO2` the activity change, less the hit threshold was -22.1% (inactive). In the case of `O=C(CN1C(=O)S/C(=C\c2cccs2)C1=O)Nc1ccc(C(=O)O)c(O)c1`, the activity change, less the hit threshold is reported as 21.5% (active). For `Cc1cc(N2C(=O)C(O)=C(C(=O)c3cccs3)C2c2ccccc2)no1` (stereo unspecified), the activity change, less the hit threshold was -22.8% (inactive). For `O=C(O)CCSc1ncnc2sc(-c3ccccc3)cc12`, the activity change, less the hit threshold was 22.1% (active). For `O=C(NC(=S)N1CCCCCC1)c1ccc(Cl)cc1Cl`, the activity change, less the hit threshold was 7.1% (active). With `COc1ccc2nc(/N=C/c3c(C)[nH]n(-c4ccc(C)cc4C)c3=O)sc2c1` the activity change, less the hit threshold was 23% (active). For `Cn1c(=O)[nH]c(=O)c2c1nc(CN1CCN(c3ccccc3F)CC1)n2CCCc1ccccc1`, the activity change, less the hit threshold was -12.9% (inactive). In the case of `CCCn1c(SC(C)C(=O)N2CCOCC2)nc2ccc(Br)cc2c1=O` (stereo unspecified), the activity change, less the hit threshold is reported as -15.9% (inactive). With `O=C1NC(=S)/C(=C\c2ccc(-c3ccccc3Cl)o2)S1` the activity change, less the hit threshold was -18.7% (inactive). `O=C(Nc1cccc(N=Cc2cc(Cl)cc(Br)c2O)c1)c1ccco1` was tested, and the activity change, less the hit threshold was 22.4% (active). In the case of `COc1ccc(Br)cc1CNc1ccccc1`, the activity change, less the hit threshold is reported as -21.6% (inactive). For `CCOC(=O)c1sc(=S)n2c1[nH]c(=O)c1ccc(C(=O)OC)cc12`, the activity change, less the hit threshold was 79.4% (active). For `COC(=O)Cn1c(=O)c(=O)n(CC(=O)OC)c2ccccc21`, the activity change, less the hit threshold was -18.3% (inactive).
